The source of these data is publication PMC11062922 (Nature Chemical Biology, 2023).

What all share (parameters): species or system human, MV4-11 + K-562 + COLO205 + SK-N-BE2 + OVCAR-8
One assay deals with FECH. The following applies: read-out: apparent Kd, n = 1.
For a further assay, the system named is FLT3. The following applies: read-out: apparent Kd, compound concentrations: 100 nM and 1000 nM (sheet 'Samples'), n = 1.
A further assay relates to MELK. The following applies: read-out: apparent Kd; compound concentrations: 100 nM and 1000 nM (sheet 'Samples'), CATDS: 0.102611877302843; n = 1.
A further assay concerns MERTK. The following applies: read-out: apparent Kd; compound concentrations: 100 nM and 1000 nM (sheet 'Samples'), CATDS: 0.11247191939654499; n = 1.
Another assay deals with PDGFRB. The following applies: read-out: apparent Kd, compound concentrations: 100 nM and 1000 nM (sheet 'Samples'), n = 1.
A further assay relates to RET. The following applies: read-out: apparent Kd, compound concentrations: 100 nM and 1000 nM (sheet 'Samples'), n = 1.
A further assay has as its system SIK2. The following applies: read-out: apparent Kd; compound concentrations: 100 nM and 1000 nM (sheet 'Samples'), CATDS: 0.136273413737004; n = 1.
The test system of another assay is PLK1. The following applies: read-out: apparent Kd, n = 1.
The test system of another assay is VDAC3. The following applies: read-out: apparent Kd; compound concentrations: 100 nM and 1000 nM (sheet 'Samples'), CATDS: 0.46722570663248902; n = 1.
The next assay deals with IARS. Conditions: read-out: apparent Kd; compound concentrations:100 nM and 1000 nM (sheet 'Samples'); n = 1.
A further assay has as its system NQO1. Conditions: read-out: apparent Kd; compound concentrations:100 nM and 1000 nM (sheet 'Samples'); n = 1.
In the next assay the test system is PIK3CD. Conditions: read-out: apparent Kd; compound concentrations:100 nM and 1000 nM (sheet 'Samples'); n = 1.
Another assay has as its system MAP2K5. Conditions: read-out: apparent Kd; compound concentrations:100 nM and 1000 nM (sheet 'Samples'); n = 1.
A further assay deals with YES1. Conditions: read-out: apparent Kd; compound concentrations:100 nM and 1000 nM (sheet 'Samples'); n = 1.
A further assay concerns NTRK1. The following applies: read-out: apparent Kd; compound concentrations:100 nM and 1000 nM (sheet 'Samples'); n = 1.
The subject of another assay is PDXK. Conditions: read-out: apparent Kd; compound concentrations:100 nM and 1000 nM (sheet 'Samples'); n = 1.
The next assay deals with FER. The following applies: read-out: apparent Kd; compound concentrations: 100 nM and 1000 nM (sheet 'Samples'), CATDS: 0.23966612691904199; n = 1.
The test system of a further assay is IGF1R. The following applies: read-out: apparent Kd; compound concentrations: 100 nM and 1000 nM (sheet 'Samples'), CATDS: 0.234502945323845; n = 1.
A further assay concerns INSR. Conditions: read-out: apparent Kd; compound concentrations: 100 nM and 1000 nM (sheet 'Samples'), CATDS: 0.33480579514984299; n = 1.
The test system of another assay is JAK2. Conditions: read-out: apparent Kd; compound concentrations: 100 nM and 1000 nM (sheet 'Samples'), CATDS: 0.21851313363519401; n = 1.
For a further assay, the system named is FGFR1. The following applies: read-out: apparent Kd; compound concentrations:100 nM and 1000 nM (sheet 'Samples'); n = 1.
Another assay has as its system PIK3C2A. Conditions: read-out: apparent Kd; compound concentrations:100 nM and 1000 nM (sheet 'Samples'); n = 1.
Another assay relates to FLT4. Conditions: read-out: apparent Kd; compound concentrations: 100 nM and 1000 nM (sheet 'Samples'), CATDS: 0.285311181024344; n = 1.
A further assay deals with LCK. Conditions: read-out: apparent Kd; compound concentrations: 100 nM and 1000 nM (sheet 'Samples'), CATDS: 8.5117028494468894E-2; n = 1.
The subject of the next assay is MAP4K1. The following applies: read-out: apparent Kd; compound concentrations: 100 nM and 1000 nM (sheet 'Samples'), CATDS: 0.115744032998791; n = 1.
The test system of another assay is MAP4K2. The following applies: read-out: apparent Kd; compound concentrations: 100 nM and 1000 nM (sheet 'Samples'), CATDS: 7.8376321207257696E-2; n = 1.
The next assay concerns MAP4K3. Conditions: read-out: apparent Kd; compound concentrations: 100 nM and 1000 nM (sheet 'Samples'), CATDS: 7.2653483868183794E-2; n = 1.
Another assay has as its system MAP4K5. Conditions: read-out: apparent Kd; compound concentrations: 100 nM and 1000 nM (sheet 'Samples'), CATDS: 9.0249941941856496E-2; n = 1.
The test system of the next assay is TNIK. Conditions: read-out: apparent Kd, compound concentrations: 100 nM and 1000 nM (sheet 'Samples'), n = 1.
In a further assay the test system is TNK1. The following applies: read-out: apparent Kd; compound concentrations: 100 nM and 1000 nM (sheet 'Samples'), CATDS: 9.7568423036534901E-2; n = 1.
The next assay deals with MYLK3. The following applies: read-out: apparent Kd, compound concentrations: 100 nM and 1000 nM (sheet 'Samples'), n = 1.
A further assay has as its system TTK. Conditions: read-out: apparent Kd, compound concentrations: 100 nM and 1000 nM (sheet 'Samples'), n = 1.
The subject of a further assay is MAP3K1. Conditions: read-out: apparent Kd; compound concentrations: 100 nM and 1000 nM (sheet 'Samples'), CATDS: 0.23263789115969999; n = 1.
Another assay relates to TTN. The following applies: read-out: apparent Kd, compound concentrations: 100 nM and 1000 nM (sheet 'Samples'), n = 1.
The next assay relates to RIPK3. Conditions: read-out: apparent Kd; compound concentrations: 100 nM and 1000 nM (sheet 'Samples'), CATDS: 0.17836354308348701; n = 1.
The next assay relates to STK26. Conditions: read-out: apparent Kd; compound concentrations: 100 nM and 1000 nM (sheet 'Samples'), CATDS: 0.187537130117577; n = 1.
Setting [1] is: compound concentrations:100 nM and 1000 nM (sheet 'Samples').

Where two headings read alike, the source gives them in different places.

With `COc1cc2c(cc1OC)C(=C(Nc1ccccc1)c1cccc(CN)c1)C(=O)N2` [BIBF0846CL], the potency estimated from few doses was 62.1 nM in the assay on FECH (compound concentrations: 100 nM and 1000 nM (sheet 'Samples'), CATDS: 0.35888442724353598); 829 nM in the assay on FLT3 (CATDS: 0.119493571435742); 1410 nM in the assay with MELK; 1010 nM with MERTK; 1310 nM in the assay with PDGFRB (CATDS: 0.104628993679762); 45.3 nM in the assay with RET (CATDS: 0.43241388330783698). Also, in the assay with SIK2, the potency estimated from few doses was 560 nM.

With `NC(=O)c1sc(-n2cnc3ccccc32)cc1OCc1ccccc1F` [GSK1024306A], the potency estimated from few doses in the assay on FECH (compound concentrations: 100 nM and 1000 nM (sheet 'Samples'), CATDS: 0.40591450620250102) is 2130 nM; in the assay with PLK1 (compound concentrations: 100 nM and 1000 nM (sheet 'Samples'), CATDS: 0.65086071220868402), 781 nM.

For the compound `Cc1nnc(-c2cccc(-c3ccc(C(=O)NCC4CC4)cc3)c2)o1` [GW734508X], the potency estimated from few doses was 1500 nM in the assay with FECH (compound concentrations: 100 nM and 1000 nM (sheet 'Samples'), CATDS: 0.53771916993111701); 1990 nM in the assay with VDAC3.

In the case of `COc1cc2ncn(-c3cc(OCc4ccc(S(C)(=O)=O)cc4)c(C(N)=O)s3)c2cc1OC` [GW869979X], the potency estimated from few doses in the assay on FECH (setting [1]) is 2080 nM; with IARS, 2020 nM; in the assay on NQO1 it was 2010 nM; in the assay with PIK3CD, 120 nM; with PLK1 (setting [1]) it was 1110 nM.

As to `COc1cc2ncnc(Nc3ccc4c(cnn4Cc4ccccc4)c3)c2cc1OC.Cl` [GW282449A], the potency estimated from few doses in the assay on MAP2K5 is 1120 nM; with YES1, 1110 nM.

`Cl.O=C(O[C@H]1CN[C@H](C#Cc2cc3ncnc(Nc4ccc5c(cnn5Cc5ccccc5)c4)c3s2)C1)N1CCOCC1` [GSK200398A_KCGS]: the potency estimated from few doses with MAP2K5 is 2200 nM.

As for `Cl.c1ccc(Cc2nc3ccc(Nc4ncnc5ccccc45)cc3[nH]2)cc1` [GR269666A_KCGS], the potency estimated from few doses was 1110 nM in the assay with NTRK1 and 1550 nM in the assay on PDXK.

With `COc1cc2c(cc1Nc1nc(N3CCc4ccccc43)c3cc[nH]c3n1)N(C(=O)CN(C)C)CC2` [GSK2186269A], the potency estimated from few doses with FER was 915 nM; in the assay with IGF1R, 959 nM; with INSR, 493 nM; in the assay on JAK2, 1130 nM.

For the compound `COc1cc(OC)cc(-c2cc3cnc(N)nc3nc2NC(=O)NC(C)(C)C)c1` [PFE-PKIS_3], the potency estimated from few doses in the assay on FGFR1 is 85.8 nM; in the assay on PIK3C2A, 2380 nM.

`CN(c1ccc(NC(=O)Nc2ccc(OC(F)(F)F)cc2)cc1)c1ccnc(Nc2cccc(S(N)(=O)=O)c2)n1` [GW806742X]: the potency estimated from few doses in the assay on FLT3 (CATDS: 0.14801329572366401) was 336 nM; in the assay with FLT4, 122 nM; in the assay with LCK, 1110 nM; with MAP4K1, 536 nM; in the assay with MAP4K2, 1420 nM; with MAP4K3 it was 1830 nM. Besides, the potency estimated from few doses in the assay with MAP4K5 is 951 nM; in the assay with RET (CATDS: 0.14686027995557299) it was 340 nM; in the assay with TNIK (CATDS: 6.8078386206779196E-2), 2360 nM; with TNK1, 783 nM.

Regarding `O=C1Nc2ccccc2/C1=C/Nc1ccc(-n2cncn2)cc1` [GW301789X], the potency estimated from few doses in the assay on FLT3 (CATDS: 0.22267825375754199) is 1370 nM; in the assay with MYLK3 (CATDS: 0.63148030600185001), 176 nM; in the assay with TNIK (CATDS: 0.21425546336559301), 1520 nM; in the assay on TTK (CATDS: 0.19017518811714801), 2180 nM.

For the compound `O=C(Nc1n[nH]c2nc(-c3ccco3)c(Br)cc12)c1ccc(CN2CCCC2)cc1.O=C(O)[C@H](O)[C@@H](O)C(=O)O` [SB-742352-AC], the potency estimated from few doses in the assay on FLT3 (CATDS: 0.23628807978612301) is 1550 nM; in the assay on MAP3K1, 1600 nM; with PDGFRB (CATDS: 0.24481499220571501) it was 1430 nM; with TTN (CATDS: 0.29545284543589501) it was 1010 nM.

Regarding `Cc1ccc2c(c1)/C(=N/Nc1ccc(S(N)(=O)=O)cc1)C(=O)N2` [GW275944X], the potency estimated from few doses with FLT3 (CATDS: 0.260396984763757) is 809 nM; with RIPK3 it was 1700 nM; in the assay on STK26 it was 1520 nM; with TTK (CATDS: 0.15958246539429699) it was 2270 nM; in the assay on TTN (CATDS: 0.25287309010543901), 851 nM.

Take `O=C1Nc2ccccc2/C1=C/Nc1ccc2[nH]c(=O)[nH]c2c1` [GW284408X]: the potency estimated from few doses in the assay on FLT3 (CATDS: 0.54453262493036503) was 348 nM; in the assay with MYLK3 (CATDS: 0.46220060091739101), 485 nM.

`c1ccc(Nc2ncc(-c3ccccc3)o2)cc1` [GW549390X]: the potency estimated from few doses in the assay on FLT3 (CATDS: 0.74599434863178504) is 273 nM; in the assay on TTN (CATDS: 0.37600950025420299) it was 1330 nM.
